Experimental data reported in PubChem BioAssay (NCI).
This is part of a sample that, as a whole, favours compounds with a hit. Of some 83,000 tested, about 20% had one in any assay.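 Note: values are percent growth. 100 is the growth of untreated cells, values between 100 and 0 indicate rising inhibition; between -100 and 0 indicates cell death.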 A number with no mark means an inactive call. The source made the active and inactive calls. The calls were made as follows: active = growth percent below 10; inactive = the rest.

What follows are compounds tested on MDA-MB-468 breast (assay: NCI-60 one-dose screen, 48 h (100 = growth as untreated, 0 = no growth, -100 = all killed)). Details: 10 µM unless noted.

SMILES | growth
C=C(c1ccc(OC)c(/C=C/C(=O)c2cc(OC)c(OC)c(OC)c2)c1)c1cc(OC)c(OC)c(OC)c1 | -8.58% (active)
Cc1ccc(Sc2oc(-c3ccc(C)cc3)nc2[P+](c2ccccc2)(c2ccccc2)c2ccccc2)cc1 | -36.5% (active)
COc1cccc(-c2nn(-c3ccccc3)cc2-c2ccnc(NCCCNC(=O)c3ccc(F)cc3)c2)c1 | 13.7%
Cc1ccc(/C=N/NC(=O)CSc2nc3ccccc3c(=O)n2Cc2ccc(S(N)(=O)=O)cc2)cc1 | 81.2%
CSc1nn2c(-c3cc4cc(Br)ccc4oc3=O)ccnc2c1C#N | 109%
N#Cc1nc(-c2ccc(F)cc2)oc1S(=O)(=O)N1CCN(c2ccc(F)cc2)CC1 | 86.9%
OCc1cccc(-c2ccc3ncc(-c4nc(NC5CC5)ncc4F)n3c2)c1 | -39.1% (active)
CCOC(=O)CNN | 95.7%
Cc1ccc(Nc2nc(N)nc(N)c2N=O)cc1Cl | 40%
c1cnc2n[nH]c(Nc3ncnc4c3sc3ncccc34)c2c1 | 96.5%
CCOC(=O)c1c[nH][nH]c1=O | 93.8%
COc1cc(OC)c2cc(C(=O)O)c(=O)oc2c1 | 99.9%
CCOC(=O)c1c(C)nc2c(c1N)/C(=C/c1cccs1)C(=O)N2c1ccc(OC)cc1 | 28.2%
Clc1ncnc2nc[nH]c12 | 108%
COc1cc(-c2csc(NC(=O)Nc3cccc(C(F)(F)F)c3)n2)cc(OC)c1OC | 19.3%
COc1cc(C2=Nc3c(N)nc(N)nc3NC(c3cccc(Nc4ccnc5cc(C(F)(F)F)ccc45)c3)C2)cc(OC)c1OC (stereo unspecified) | 68.1%
